aSyn 5UTR act: Activators via SNCA 5'UTR binding, MLPCN; alpha-synuclein 5'UTR reporter, activators screen; activity score, % (tested at 7.5 µM), hits read low; hit rate 7.1% among 300,000; AID 1814; in the data active means activity score below about -60%
* = called active by the depositor. Not all results are given here.

`COc1ccccc1C(=O)COC(=O)c1ccc(N(C)C)cc1` gave aSyn 5UTR act -218*.
CCOC(=O)C(=CNc1ccc2c(c1)CCN2C(C)=O)C(=O)OCC was read as aSyn 5UTR act -78*.
`O=[N+]([O-])c1ccc2c(c1)nc1n2CCN(C2CCCCC2)C1` gave aSyn 5UTR act -127*.
COc1ccc(CNC(=O)Cn2ncn3cccc3c2=O)cc1 was read as aSyn 5UTR act -78*.
Screening Cc1cc(NCCCN2CCOCC2)n2ncc(-c3ccccc3)c2n1 returned aSyn 5UTR act -95*.
Screening CCOC(=O)C1(Cc2ccccc2)CCCN(C(=O)c2cnn(CC)c2)C1 (stereo unspecified) returned aSyn 5UTR act -78*.
`c1ccc(-c2ccc(CN3CCSCC3)cc2)cc1` gave aSyn 5UTR act -88*.
For COc1ccc2nc(Nc3ccccc3)sc2c1 the results were aSyn 5UTR act -119*.
Screening CCOc1ccccc1C1C2=C(COC2=O)Nc2cc3c(cc21)OCO3 (stereo unspecified) returned aSyn 5UTR act 117.
O=c1[nH]c(/C=C/c2ccccc2[N+](=O)[O-])nc2ccccc12 was read as aSyn 5UTR act -190*.
For Cc1ccc(N=c2c([N+](=O)[O-])nn(-c3ccccc3)n2O)c(C)c1 the results were aSyn 5UTR act -195*.
`COc1cccc(N/N=C/c2cccc(Br)c2O)c1` gave aSyn 5UTR act -117*.
For C/C(=N\NC(=O)c1ccccc1N)c1ccc(NC(=O)Cc2ccccc2)cc1 the results were aSyn 5UTR act -68*.
Screening CCC(C)(C)C1CCc2[nH]nc(C(=O)N/N=C(\C)c3ccco3)c2C1 (stereo unspecified) returned aSyn 5UTR act -136*.
Screening CN1/C(=C/C=C(/C#N)C(N)=O)C(C)(C)c2ccccc21 returned aSyn 5UTR act -146*.
`c1ccc2nc(-c3nccs3)ccc2c1` gave aSyn 5UTR act -126*.
`O=C(O)c1cccc(-c2nnn(Cc3ccccc3)n2)c1` gave aSyn 5UTR act -85*.
`CC(=O)N(C)C1=C(N2CCOCC2)C(=O)c2ccccc2C1=O` gave aSyn 5UTR act 76.
Cc1ccc(-n2ncc3c(SCC(N)=O)ncnc32)cc1C was read as aSyn 5UTR act -119*.
O=C(N=C1c2ccccc2CN1c1ccc(F)c(F)c1)c1cccnc1 was read as aSyn 5UTR act -84*.
COc1cccc(-c2cn3nc4c(nc3n2)CCCC4)c1 was read as aSyn 5UTR act 104.
For O=C(CC(Nc1ccc(F)cc1)C(=O)OCC(=O)c1cccs1)c1ccccc1 (stereo unspecified) the results were aSyn 5UTR act -113*.
Cc1cc(=O)oc2c(C(=O)/C=C\c3cccs3)c(O)ccc12 was read as aSyn 5UTR act -89*.
`COc1cc(C(=O)Nc2cc(-c3nc4cc(C)ccc4o3)ccc2C)cc(OC)c1OC` gave aSyn 5UTR act -129*.
Screening c1ccc2c(c1)CC/C2=N/Nc1nc2ccccc2[nH]1 returned aSyn 5UTR act -174*.
For O=C1NC(=S)S/C1=C\c1coc2ccccc2c1=O the results were aSyn 5UTR act -85*.
Screening COc1ccc2nc(SCC(=O)/C(C#N)=C(\C)N)[nH]c2c1 returned aSyn 5UTR act -76*.
`Cc1cc(/C(N)=N/OC(=O)c2ccc(Cl)cc2)no1` gave aSyn 5UTR act -201*.
`O=C(Nc1ccc2c(c1)OCO2)Nc1ccc2c(c1)OCO2` gave aSyn 5UTR act -129*.
Screening CC(c1nccs1)N(C)C(=O)c1cn(Cc2cccc3ccccc23)nn1 (stereo unspecified) returned aSyn 5UTR act -86*.
O=C(Nc1ncccc1O)c1ccc(S(=O)(=O)Nc2ccccc2)cc1 was read as aSyn 5UTR act active.
O=C(Nc1ccc2c(c1)OCO2)C(=O)c1c[nH]c2ccccc12 was read as aSyn 5UTR act -72*.
For COc1ccc(-c2csc(Nc3cccnc3)n2)cc1 the results were aSyn 5UTR act -180*.
`COc1cccc(NC(=S)Nc2cc(C(=O)O)ccc2N2CC3CC(C2)c2cccc(=O)n2C3)c1` (stereo unspecified) gave aSyn 5UTR act -95*.
O/N=C/c1ccc(OCc2ccccc2)c(Cl)c1 was read as aSyn 5UTR act -104*.
Screening CCCCC1CCC(c2nc(-c3ccccn3)no2)CC1 (stereo unspecified) returned aSyn 5UTR act 97.
`O=C(Nc1ccc(O)cc1)c1ccc(NC(=O)c2cccs2)cc1` gave aSyn 5UTR act -70*.
Cc1cc(C(=O)N/N=C\c2cc(C(C)(C)C)ccc2O)n[nH]1 was read as aSyn 5UTR act 75.
O=C(NCCc1c[nH]c2ccccc12)c1ccccc1 was read as aSyn 5UTR act -107*.
`Cc1ccc(NC(=S)Nc2ccc(OC(F)F)c(Cl)c2)cc1F` gave aSyn 5UTR act -105*.
`OCCn1c(-c2ccc3c(c2)OCO3)csc1=Nc1ccccc1` gave aSyn 5UTR act -97*.
For O=C(OCC(=O)c1c[nH]c2ccccc12)C1=COCCO1 the results were aSyn 5UTR act -143*.
Screening CCCN(CCC)CCNC(=O)CCC(=O)Nc1ccc2nc(N3CCOCC3)cc(C)c2c1 returned aSyn 5UTR act -90*.
For O=C(CSc1nc(-c2ccccc2)cs1)NCCN1C(=O)CSC1=O the results were aSyn 5UTR act -71*.
COc1cc2c(cc1OC)C(c1ccc(Br)cc1)NCC2 (stereo unspecified) was read as aSyn 5UTR act 63.
O=C(COC(=O)c1ccccc1Nc1ccc(SC(F)F)cc1)NCc1ccco1 was read as aSyn 5UTR act -91*.
`Cc1cccc(NC(=O)/C(C#N)=C/c2ccccc2O)n1` gave aSyn 5UTR act -140*.
`O=C(N/N=C/C(Br)=C/c1ccccc1)c1ccccc1[N+](=O)[O-]` gave aSyn 5UTR act -76*.
